The source made the active and inactive calls.

Results on 9 molecules are retold here after PubChem BioAssay.

The nature of assay [1]: small molecules captured by biotinylated probe aFSTL3 – biochemical, small-molecule microarray, fluorescence 635/667, stem cell growth factor project, primary screen (AID 1064).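 Further: measures binding of the biotinylated anti-FSTL3 antibody to printed compounds.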 The conditions noted are these: higher = more signal.
A short description of assay [2]: binders from COS7 lysate, DM2A8 probe, primary screen, torsin A project, cell lysate, small-molecule microarray, fluorescence 635/667 (AID 1065). The conditions noted are these: higher = more signal, COS7 lysate expressing mutant human TOR1A.
Assay [3] can be described thus: small molecules captured by biotinylated probe aFGF2 – biochemical, small-molecule microarray, fluorescence 635/667, stem cell growth factor project, primary screen (AID 1067).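 Further: measures binding of biotinylated aFGF2 protein to printed compounds on slides; z-score merges feature fluorescence and signal-to-noise across triplicate slides.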 The conditions noted are these: higher = more signal.
The nature of assay [4]: small molecules captured by biotinylated probe aFGF10 – biochemical, small-molecule microarray, fluorescence 635/667, stem cell growth factor project, primary screen (AID 1071).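 Further: score merges 667 nm spot intensity and signal to noise from triplicate slides.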 The conditions noted are these: higher = more signal.
The target in assay [5] is Neurogenic locus notch homolog protein 2 (Homo sapiens) (UniProt Q04721). The experiment in a line: small molecules binding Notch2 protein – biochemical, small-molecule microarray, 635 nm fluorescence, stem cell growth factors, primary screen (AID 1073). The conditions noted are these: higher = more signal.
Chain of Neurogenic locus notch homolog protein 2 (Homo sapiens) (Q04721 whole entry, looked up, canonical isoform): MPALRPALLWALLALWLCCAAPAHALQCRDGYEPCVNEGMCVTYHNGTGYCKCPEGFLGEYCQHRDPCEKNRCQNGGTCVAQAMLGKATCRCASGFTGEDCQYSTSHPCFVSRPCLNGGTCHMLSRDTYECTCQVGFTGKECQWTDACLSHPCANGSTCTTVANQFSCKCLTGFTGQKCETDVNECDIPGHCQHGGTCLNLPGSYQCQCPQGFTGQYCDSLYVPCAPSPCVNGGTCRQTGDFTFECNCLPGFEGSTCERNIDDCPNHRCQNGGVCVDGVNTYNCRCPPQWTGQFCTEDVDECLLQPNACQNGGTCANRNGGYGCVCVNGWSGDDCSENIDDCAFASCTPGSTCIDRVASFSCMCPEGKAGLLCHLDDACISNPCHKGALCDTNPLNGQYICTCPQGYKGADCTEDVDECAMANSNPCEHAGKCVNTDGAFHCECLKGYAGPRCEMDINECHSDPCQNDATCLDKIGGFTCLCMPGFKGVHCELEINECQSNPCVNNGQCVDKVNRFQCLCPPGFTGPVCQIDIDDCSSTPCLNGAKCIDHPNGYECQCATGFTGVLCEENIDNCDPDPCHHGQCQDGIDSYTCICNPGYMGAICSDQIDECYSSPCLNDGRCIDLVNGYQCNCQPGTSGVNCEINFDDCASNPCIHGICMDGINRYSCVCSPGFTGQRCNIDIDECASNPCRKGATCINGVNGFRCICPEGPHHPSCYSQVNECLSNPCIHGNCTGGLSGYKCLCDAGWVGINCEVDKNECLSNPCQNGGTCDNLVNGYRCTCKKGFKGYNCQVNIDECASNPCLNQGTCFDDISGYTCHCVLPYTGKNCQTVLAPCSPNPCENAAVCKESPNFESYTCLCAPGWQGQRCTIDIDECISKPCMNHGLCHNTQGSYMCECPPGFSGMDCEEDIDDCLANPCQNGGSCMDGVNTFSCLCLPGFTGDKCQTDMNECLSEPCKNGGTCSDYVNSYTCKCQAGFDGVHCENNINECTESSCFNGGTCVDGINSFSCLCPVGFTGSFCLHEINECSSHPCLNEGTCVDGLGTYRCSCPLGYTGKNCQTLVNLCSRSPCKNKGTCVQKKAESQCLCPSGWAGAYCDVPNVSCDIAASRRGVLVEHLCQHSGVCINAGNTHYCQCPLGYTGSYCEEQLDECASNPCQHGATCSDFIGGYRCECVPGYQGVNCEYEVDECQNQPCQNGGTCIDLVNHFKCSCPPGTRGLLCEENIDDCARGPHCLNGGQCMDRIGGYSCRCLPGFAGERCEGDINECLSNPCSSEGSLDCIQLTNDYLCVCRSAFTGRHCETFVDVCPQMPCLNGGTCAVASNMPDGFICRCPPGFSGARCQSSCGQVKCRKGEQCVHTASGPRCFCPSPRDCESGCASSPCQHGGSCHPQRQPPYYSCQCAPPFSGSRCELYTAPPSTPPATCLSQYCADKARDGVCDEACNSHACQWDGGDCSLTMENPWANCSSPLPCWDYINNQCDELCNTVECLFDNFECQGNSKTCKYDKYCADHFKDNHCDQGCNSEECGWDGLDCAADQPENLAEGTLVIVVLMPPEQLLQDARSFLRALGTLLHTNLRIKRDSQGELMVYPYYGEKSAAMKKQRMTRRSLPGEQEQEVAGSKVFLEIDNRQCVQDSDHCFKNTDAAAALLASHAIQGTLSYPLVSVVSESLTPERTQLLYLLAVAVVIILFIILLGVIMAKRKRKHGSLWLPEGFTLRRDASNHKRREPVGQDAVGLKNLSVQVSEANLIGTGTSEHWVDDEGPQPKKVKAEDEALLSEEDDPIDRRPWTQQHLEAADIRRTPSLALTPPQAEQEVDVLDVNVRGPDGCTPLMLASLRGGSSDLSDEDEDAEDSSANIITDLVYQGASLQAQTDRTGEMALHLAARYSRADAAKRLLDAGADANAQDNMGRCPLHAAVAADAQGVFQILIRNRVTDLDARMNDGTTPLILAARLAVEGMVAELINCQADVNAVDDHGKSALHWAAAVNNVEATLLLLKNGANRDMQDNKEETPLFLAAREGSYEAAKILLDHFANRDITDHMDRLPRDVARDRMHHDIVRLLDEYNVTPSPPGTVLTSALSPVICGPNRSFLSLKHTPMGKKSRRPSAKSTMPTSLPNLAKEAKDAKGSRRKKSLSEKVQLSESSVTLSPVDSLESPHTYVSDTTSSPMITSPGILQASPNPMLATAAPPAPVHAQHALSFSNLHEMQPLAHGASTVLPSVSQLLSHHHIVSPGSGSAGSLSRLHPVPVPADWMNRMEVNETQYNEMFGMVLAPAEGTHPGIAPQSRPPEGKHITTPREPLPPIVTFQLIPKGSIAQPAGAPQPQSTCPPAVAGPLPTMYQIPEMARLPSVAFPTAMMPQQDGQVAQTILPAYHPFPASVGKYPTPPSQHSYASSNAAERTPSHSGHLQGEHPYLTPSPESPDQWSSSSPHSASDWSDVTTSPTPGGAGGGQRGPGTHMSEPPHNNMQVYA
The target of assay [6] is Pro-neuregulin-1, membrane-bound isoform (Homo sapiens) (UniProt Q02297). The experiment in a line: small molecules binding neuregulin-1 protein – biochemical, small-molecule microarray, fluorescence 635/667, psychiatric disease protein project, primary screen (AID 1075).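 Further: score combines 667 nm spot fluorescence with signal to noise.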 The conditions noted are these: NRG1 binding, 635 nm fluorescence, higher = more signal.
Chain of Pro-neuregulin-1, membrane-bound isoform (Homo sapiens) (Q02297 whole entry, looked up, the tested form may be a part, canonical isoform): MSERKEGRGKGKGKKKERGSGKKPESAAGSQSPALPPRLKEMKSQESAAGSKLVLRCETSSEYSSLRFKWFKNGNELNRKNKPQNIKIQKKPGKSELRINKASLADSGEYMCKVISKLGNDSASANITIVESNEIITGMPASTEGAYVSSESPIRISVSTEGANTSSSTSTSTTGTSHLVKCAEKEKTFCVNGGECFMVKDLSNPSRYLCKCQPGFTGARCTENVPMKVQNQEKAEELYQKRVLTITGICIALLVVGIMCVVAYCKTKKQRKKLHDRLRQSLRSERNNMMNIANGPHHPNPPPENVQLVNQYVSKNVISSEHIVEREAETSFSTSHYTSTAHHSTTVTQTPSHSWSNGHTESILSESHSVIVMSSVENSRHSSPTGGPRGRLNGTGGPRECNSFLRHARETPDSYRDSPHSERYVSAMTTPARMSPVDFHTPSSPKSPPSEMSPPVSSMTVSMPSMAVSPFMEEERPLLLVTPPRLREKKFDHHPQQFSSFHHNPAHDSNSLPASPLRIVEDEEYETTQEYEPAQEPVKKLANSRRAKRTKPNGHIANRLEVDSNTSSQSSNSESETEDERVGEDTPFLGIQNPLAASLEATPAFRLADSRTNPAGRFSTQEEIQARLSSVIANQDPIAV
The subject of assay [7] is Neuregulin-1 EGF-like domain. In words: small molecules binding NRG1 EGF domain – biochemical, small-molecule microarray, 635 nm fluorescence, primary screen (AID 1081).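 Further: binding of the protein to compounds printed on small-molecule microarray slides.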 The conditions noted are these: higher = more signal.
Assay [8] is described as follows: FRG1 expression reporter modulators in myotubes – cell-based, C2C12 myotubes, firefly/Renilla luciferase, luminescence, FRG1 inhibition for FSHD, primary screen (AID 1084). The conditions noted are these: FRG1 promoter luciferase, higher = more signal, called active from +8 up or from −8 down.
Assay [9] in a line: small molecules captured by biotinylated probe aFST – biochemical, small-molecule microarray, fluorescence 635/667, stem cell growth factor project, primary screen (AID 1086).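 Further: score merges 667 nm fluorescence with signal-to-noise of each printed compound spot.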 The conditions noted are these: higher = more signal.
Assay [10] can be described thus: binders of probe aHhip on microarray, primary screen, stem cell growth factor project, biochemical, small-molecule microarray, fluorescence 635/667 (AID 1087).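 Further: score merges spot fluorescence at 667nm with spot signal to noise ratio.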 The conditions noted are these: higher = more signal.
For assay [11], the system named is PRMT1 (protein arginine N-methyltransferase 1). In words: small molecules binding arginine methyltransferase PRMT1 – biochemical, small-molecule microarray, 635 nm fluorescence, primary screen (AID 1088).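 Further: binding of Prmt1 protein to compounds spotted on small-molecule microarray slides.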 The conditions noted are these: higher = more signal.
The nature of assay [12]: growth effects on S. cerevisiae YJM789 – YJM789 clinical isolate, OD600, 24 h, basal, primary screen (AID 1089).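 Further: growth of clinical yeast isolate S. cerevisiae YJM 789 seeded 1000 cells per well; test concentration not given here.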 The conditions noted are these: higher = more signal, called active from +8 up or from −8 down.
The nature of assay [13]: S. pombe growth modifiers, basal conditions – strain 972, OD600, 24 h, no modulator, primary screen (AID 1090).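 Further: basal condition with compound alone and no growth modifier present; test concentration not given here.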 The conditions noted are these: S. pombe 972 growth, higher = more signal, called active from +8 up or from −8 down.
A short description of assay [14]: budding yeast growth modifiers under rapamycin – strain BY4716, OD600, 96 h, primary screen (AID 1091). Further: test concentration not given here. The conditions noted are these: S. cerevisiae BY4716 + rapamycin, higher = more signal, called active from +8 up or from −8 down.
Assay [15] addresses Torsin-1A-interacting protein 2 (Homo sapiens) (UniProt Q8NFQ8). In words: small molecules binding lysate-expressed LULL1 – cell lysate, human LULL1 lysate, 635/667 nm fluorescence, primary screen (AID 1092).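 Further: probe is lysate of COS7 cells overexpressing human LULL1; score merges per-feature 667 nm fluorescence with signal-to-noise.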 The conditions noted are these: small-molecule microarray, hLULL1 lysate binding, 635 nm fluorescence; higher = more signal.
Assay [16] in a line: optical density change of DRC41 E. coli – strain DRC41, OD650, 24 h, E. coli filamentation project, primary screen (AID 1093).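 Further: MC1000 strain lacking acrAB efflux and sulA so SOS filamentation is blocked; test concentration not given here.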 The conditions noted are these: E. coli DRC41 growth, higher = more signal, called active from +8 up or from −8 down.
A short description of assay [17]: probe aLefty2 binding to arrayed compounds – biochemical, biotinylated probe, 635/667 nm fluorescence, primary screen (AID 1094).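 Further: score merges spot fluorescence near 667 nm with spot signal-to-noise ratio.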 The conditions noted are these: small-molecule microarray, higher = more signal.
In assay [18] the test system is Noggin (protein binding on small-molecule microarray). In words: small molecules binding Noggin protein – biochemical, 635/667 nm fluorescence, primary screen (AID 1095).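 Further: score merges 667 nm feature fluorescence with signal to noise over triplicate slides.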 The conditions noted are these: 635 nm fluorescence, higher = more signal.
The target of assay [19] is Neurogenic locus notch homolog protein 3 (Homo sapiens) (UniProt Q9UM47). The experiment in a line: small molecules binding NOTCH3 protein – biochemical, 635/667 nm fluorescence, primary screen (AID 1096). The conditions noted are these: small-molecule microarray, 635 nm fluorescence, higher = more signal.
Assay [20] is described as follows: probe aEGFR binding to arrayed compounds – biochemical, biotinylated probe, 635/667 nm fluorescence, primary screen (AID 1097).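 Further: probe is a biotinylated anti-EGFR antibody binding compounds printed on slides; score combines fluorescence near 667 nm and signal to noise of each spot.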 The conditions noted are these: small-molecule microarray, higher = more signal.

Chain of Torsin-1A-interacting protein 2 (Homo sapiens) (Q8NFQ8 whole entry, looked up): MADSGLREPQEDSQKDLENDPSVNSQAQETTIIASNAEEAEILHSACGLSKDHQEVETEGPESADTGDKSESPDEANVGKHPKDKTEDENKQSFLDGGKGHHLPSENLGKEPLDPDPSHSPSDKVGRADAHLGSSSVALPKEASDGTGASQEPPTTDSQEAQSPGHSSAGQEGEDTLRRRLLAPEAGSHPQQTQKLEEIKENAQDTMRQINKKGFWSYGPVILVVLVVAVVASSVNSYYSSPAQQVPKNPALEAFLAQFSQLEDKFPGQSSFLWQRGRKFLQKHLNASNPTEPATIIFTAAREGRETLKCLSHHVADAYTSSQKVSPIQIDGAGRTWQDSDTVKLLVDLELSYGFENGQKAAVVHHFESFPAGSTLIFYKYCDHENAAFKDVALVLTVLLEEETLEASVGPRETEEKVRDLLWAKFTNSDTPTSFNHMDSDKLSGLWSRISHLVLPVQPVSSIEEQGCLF

With `CCc1cc2c(nc1CC)CCN(CCC(C)=NOC[C@@H](O)COCc1ccco1)C2`, the composite z-score was 0.394 in [1]; 2.81 in [2]; -0.105 in assay [3]; 0.0103 in [4]; 0.95 in assay [5]; -0.38 in assay [6]. The composite z-score in [7] is 1.36; in assay [9], 2.06; in [10] it was 0.382; in assay [11], 1.54; in assay [15], -1.51; in assay [17], 0.469. Besides, the composite z-score in assay [18] came to 1.68; in [19], 1.05; in assay [20] it was 0.441. Further, the z-score in assay [8] is 1.16 (inactive); in assay [12], -0.907 (inactive); in assay [13], -0.871 (inactive); in assay [14] it was -0.935 (inactive); in assay [16], 0.903 (inactive).

Regarding `O=C1C2C=CC(C(O)c3ccc([N+](=O)[O-])cc3)N(Nc3ccc([N+](=O)[O-])cc3)C2C(=O)N1c1ccccc1` (stereo not given), the composite z-score in [1] was 0.25; in assay [2], -0.0145; in assay [3], 0.154; in assay [4], 1.13; in assay [5], 1.63; in assay [6], 1.55. Further, the composite z-score in assay [7] amounted to 1.17; in assay [9] it was 1.02; in [10] it was 0.178; in assay [11], 1.46; in assay [15], 3.28; in assay [17], 0.198. In addition, the values for the composite z-score in assay [18], in assay [19] and in [20] were -0.238, 1.04 and 0.387, respectively. The z-score is -0.164 (inactive) in [8]; 0.664 (inactive) in assay [12]; 1.53 (inactive) in assay [13]; 3.26 (inactive) in [14]; -0.956 (inactive) in assay [16].

Consider `CCOC(=O)NN=C1C[C@@H](O)[C@@H](O)[C@@H]2[C@@H]3C(=O)N(C4CCCCC4)C(=O)[C@@H]3CC[C@@H]12`, for which the composite z-score is -0.236 in [1]; 0.584 in assay [2]; -0.194 in assay [3]; 0.469 in assay [4]; 0.489 in assay [5]; -0.123 in [6]. The composite z-score in assay [7] was -0.424; in [9] it was 0.554; in assay [10] it was -0.132; in [11], -0.319; in [15] it was 0.156; in assay [17], -0.028. Moreover, the figures for the composite z-score in [18], in [19] and in assay [20] were 0.257, 0.324 and -0.0329, respectively. Moreover, the z-score is -0.371 (inactive) in assay [8]; -1.33 (inactive) in assay [12]; -0.895 (inactive) in assay [13]; -0.495 (inactive) in assay [14]; 0.637 (inactive) in [16].

As for `CO[C@H]1COC(=O)CC=C[C@H](C)[C@@H](NS(=O)(=O)c2ccc(C)cc2)COC(=O)CC=C[C@@H]1C`, the composite z-score was -0.599 in assay [1]; 0.871 in [2]; -0.134 in [3]; 0.339 in assay [4]; 0.381 in [5]; -0.425 in assay [6]. Moreover, the composite z-score in assay [7] was -0.377; in assay [9], -0.197; in assay [10] it was -0.0994; in assay [11], 0.855; in [15], -0.716; in [17], -0.118. The composite z-score in [18] was 0.659; in assay [19], 0.66; in assay [20], -0.12. The z-score was -1.15 (inactive) in assay [8]; -3.93 (inactive) in [12]; -2.23 (inactive) in [13]; -2.35 (inactive) in assay [14]; -1.11 (inactive) in assay [16].

Turning to `O=C1[C@H]2[C@H]3[C@H](O)[C@H](O)CC(=NOCc4ccccc4)[C@H]3CC[C@H]2C(=O)N1c1cccc(Oc2ccccc2)c1`, the composite z-score in assay [1] is -0.602; in [2], 0.154; in assay [3], -0.052; in [4], 0.919; in [5], 0.554; in [6], 0.391. The composite z-score in assay [7] is 1.16; in assay [9], 0.4; in assay [10], 0.0053; in assay [11], 1.48; in assay [15], 2.41; in assay [17] it was -0.0654. Further, the composite z-score amounted to 0.729 in [18], 0.824 in assay [19] and 0.0801 in assay [20]. The z-score in [8] is 0.335 (inactive); in assay [12], -0.0026 (inactive); in assay [13], 0.019 (inactive); in assay [14] it was -1.12 (inactive); in [16], 0.211 (inactive).

In the case of `CC(=O)O[C@H]1C2=C(C(=O)[C@@H]3O[C@@H]31)[C@H]1C(C)O[C@@H]2[C@@]23C(=O)[C@@H]4O[C@@H]4[C@@H](O)C2=CO[C@H](C)[C@@H]13` (stereo not given in full), the composite z-score in assay [1] was -0.295; in assay [2] it was 0.16; in [3], -0.0314; in assay [4], 0.226; in [5], 0.166; in assay [6], -0.274. Also, the composite z-score was 0.377 in [7]; -0.0354 in assay [9]; -0.0645 in [10]; 0.417 in assay [11]; -0.0273 in assay [15]; -0.265 in [17]. In addition, the composite z-score in assay [18] is -0.0408; in assay [19] it was 0.0275; in [20], -0.0671. For the same molecule, the z-score was -1.07 (inactive) in [8]; 0.014 (inactive) in [12]; -0.361 (inactive) in [13]; 0.465 (inactive) in assay [14]; 0.16 (inactive) in assay [16].

As to `CO[C@@H]1COC(=O)[C@H](C)NC(=O)[C@@H](C)COC(=O)CCC[C@H]1C`, the composite z-score is -0.438 in assay [1]; 0.402 in [2]; -0.116 in [3]; 0.686 in [4]; 0.183 in [5]; -0.0231 in [6]. Moreover, the composite z-score in [7] was 1.13; in [9], -0.163; in [10], -0.0296; in assay [11], 1.27; in [15], 2.11; in assay [17], -0.179. In addition, the composite z-score is 0.209 in [18], -0.0217 in assay [19] and 0.136 in assay [20]. Besides, the z-score in assay [8] is 0.227 (inactive); in assay [12], -0.11 (inactive); in [13] it was 0.381 (inactive); in assay [14], -1.14 (inactive); in assay [16], -0.183 (inactive).

`CCOC(=O)NN=C1C[C@@H](O)[C@@H](O)[C@@H]2[C@@H]3C(=O)N(C4CCCCC4)C(=O)[C@@H]3CC[C@H]12`: the composite z-score in [1] is -0.242; in assay [2], 0.459; in [3], -0.067; in assay [4] it was 0.267; in assay [5] it was 0.932; in assay [6], 0.215. Moreover, the composite z-score in assay [7] is 0.444; in [9] it was 0.142; in [10], -0.0994; in [11], 0.314; in assay [15] it was 0.746; in assay [17], -0.139. Moreover, the composite z-score was 0.315 in assay [18], 0.213 in assay [19] and -0.0776 in assay [20]. For the same molecule, the z-score in assay [8] was 0.228 (inactive); in [12], 0.351 (inactive); in [13], 0.458 (inactive); in assay [14], 0.529 (inactive); in [16], -0.931 (inactive).

On to `CN1C(=O)C2C=CC(C(O)c3ccc(Br)cc3)N(N(c3ccccc3)c3ccccc3)C2C1=O` (stereo not given), for which the composite z-score was 0.519 in assay [1]; -0.225 in [2]; 0.301 in [3]; 0.125 in [4]; 1.09 in assay [5]; 0.181 in [6]. The composite z-score was 0.985 in assay [7]; 0.576 in [9]; -0.0618 in assay [10]; 0.289 in assay [11]; 1.94 in [15]; 0.238 in [17]. For the same molecule, the values for the composite z-score in [18], in assay [19] and in [20] were -0.482, 0.585 and 0.146, respectively. Further, the z-score in [8] is 0.162 (inactive); in assay [12] it was 0.351 (inactive); in assay [13], 1.27 (inactive); in assay [14], 2.27 (inactive); in assay [16], -1.24 (inactive).
